Results on 40 molecules are retold here after PubChem BioAssay (NCATS).

Results filed as inconclusive are left out. Active and inactive are the calls of the source. The call rests on the fitted dose curve.

For the test, the target named is Vitamin D3 receptor (Homo sapiens) (UniProt P11473). Kind of test: qHTS assay for small molecule agonists of vitamin D receptor signaling (AID 588543). The note with it: HEK293T VDR-UAS-bla, beta-lactamase ratio, 16 h; series mostly up to 76.8 µM. An excerpt: NIH Chemical Genomics Center [NCGC]
Vitamin D3 receptor (Homo sapiens), sequence (P11473 whole entry, looked up): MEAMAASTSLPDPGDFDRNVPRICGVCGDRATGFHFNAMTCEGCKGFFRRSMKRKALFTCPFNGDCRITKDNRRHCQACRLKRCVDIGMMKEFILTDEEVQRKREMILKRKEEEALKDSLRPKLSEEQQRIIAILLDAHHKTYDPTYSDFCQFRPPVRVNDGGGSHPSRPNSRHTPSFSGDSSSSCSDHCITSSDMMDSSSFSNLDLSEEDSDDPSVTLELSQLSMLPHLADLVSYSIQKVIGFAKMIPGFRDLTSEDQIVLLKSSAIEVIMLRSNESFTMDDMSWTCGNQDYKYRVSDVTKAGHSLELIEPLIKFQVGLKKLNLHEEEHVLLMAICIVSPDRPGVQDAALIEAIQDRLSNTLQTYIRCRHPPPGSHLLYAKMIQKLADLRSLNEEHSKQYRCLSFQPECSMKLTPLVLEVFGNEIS
U.S. Environmental Protection Agency [EPA]
National Institutes of Environmental Health Sciences [NIEHS]
National Toxicology Program [NTP]
The Vitamin D receptor (VDR) is a member of nuclear hormone receptor superfamily and it plays a critical role in calcium homeostasis and bone metabolism. It plays a role in inducing cell differentiation, inhibiting cell growth and in thrombogenicity. So, VDR that mediates these effects represents a pharmacological target in prevention and treatment of hyperproliferative malignancies, such as cancer and psoriasis, cardiovascular, immunological, inflammatory and renal diseases etc.
NCGC Assay Protocol Summary
Using a beta-lactamase reporter-gene under control of Vitamin D receptor (VDR) response element, a cell-based assay [GeneBLAzer (VDR -UAS-bla assay developed by Invitrogen] was used to measure VDR ligands signaling. GeneBLAzer VDR -UAS-bla HEK293T cells were used with assay medium containing 2% charcoal-stripped FBS. The assay was performed in clear bottom black Greiner 1536-well plates. 1-alpha,25-Dihydroxy vitaminD3 was used as a positive control in the screen. Library compounds were measured for their ability to stimulate the reporter gene activity. Compounds were screened in a titration series in 1536-well format. The fluorescence intensity (405 nm excitation, 460/530 nm emission) was measured using an EnVision plate reader. Data was normalized relative to 1-alpha,25-Dihydroxy vitaminD3 control (50 nM, 100%) and DMSO only wells (basal, 0%). Concentration-response titration points for each compound were fitted to the Hill equation yielding concentrations of half-maximal stimulation (EC50) and maximal response (efficacy) values.
qHTS protocol for VDR beta-lactamase assay in agonist mode
[Step] [Parameter] [Value] [Description]
1. Reagent; 6 uL; 2000 cells/well
2. Incubation; 37 C for 5 hrs
4. Controls (1-alpha,25-Dihydroxy vitaminD3); 23 nL,
- Final concentrations of 50 nM and 15 nM in two columns
5. Incubation; 37 C for 16 hrs
6. Detection reagent; 1 uL of CCF4-dye
7. Incubation; RT for 2 hrs
8. Detection; Fluorescence; Envision plate reader
(In general: qHTS replaces the single test concentration by a dilution series.)
In the case of `CC(C)C=O`, the result was inactive.

Take `Nc1ccccc1S(=O)(=O)O`: the result was inactive.

Regarding `CC=O`, the outcome was inactive.

Take `N#CCc1ccccc1[N+](=O)[O-]`: the result was inactive.

Turning to `Cc1ccc(C)c(N)c1`, the outcome was inactive.

Regarding `CCCCCCCN`, the outcome was inactive.

Consider `CCCCC=O`, for which the outcome was inactive.

`CCCCC(CC)CNCC(CC)CCCC` (stereo not given): the outcome was inactive.

On to `CC(=O)C1(C)CC2=C(CCCC2(C)C)CC1C` (stereo not given), for which the result was inactive.

`O=Cc1ccccc1Cl`: the result was inactive.

Consider `CNc1ccccc1`, for which the outcome was inactive.

On to `CC(=O)c1cccc([N+](=O)[O-])c1`, for which the outcome was inactive.

In the case of `CCCCCO`, the result was inactive.

`Cc1ccc2c(c1[N+](=O)[O-])C(=O)c1ccccc1C2=O`: the result was inactive.

`CCC1CO1` (stereo not given): the outcome was inactive.

Take `ClCCl`: the result was inactive.

`CCCCCCCCN`: the outcome was inactive.

Take `CC=C(Cl)Cl`: the result was inactive.

For `Cc1ccc2oc(=O)ccc2c1`, the outcome was inactive.

Consider `Cc1cccc(C)c1O`, for which the outcome was inactive.

As for `O=Cc1ccc(CO)o1`, the outcome was inactive.

Consider `CC(=O)c1ccccn1`, for which the result was inactive.

Regarding `Cc1ccc2cccnc2c1`, the result was inactive.

With `CC(C)c1ccccc1`, the outcome was inactive.

Take `NC(=O)CCCCC(N)=O`: the outcome was inactive.

With `Cc1ccco1`, the result was inactive.

Regarding `CCCCCNCCCCC`, the result was inactive.

`ClC/C=C/CCl`: the outcome was inactive.

On to `Cc1cc(C(=O)O)ccc1[N+](=O)[O-]`, for which the outcome was inactive.

For `CCOc1cc(OCC)c(C(C)=O)cc1OCC`, the result was inactive.

Turning to `CCC=O`, the result was inactive.

`Cc1ccc(C)cc1`: the outcome was inactive.

Consider `CC(=O)c1ccc([N+](=O)[O-])cc1`, for which the outcome was inactive.

On to `COCCOC(=O)c1ccccc1C(=O)OCCOC`, for which the result was inactive.

For `O=C(O)CCSSCCC(=O)O`, the result was inactive.

Turning to `O=[N+]([O-])c1ccccc1CCO`, the outcome was inactive.

Consider `CC/C=C1/OC(=O)c2ccccc21`, for which the result was inactive.

In the case of `CC1CCCO1` (stereo not given), the result was inactive.

Regarding `Cc1cccc2cccnc12`, the result was inactive.

Turning to `O=C(Cl)c1c(Cl)cccc1Cl`, the outcome was inactive.
